Compound activity deposited in PubChem by National Center for Advancing Translational Sciences (NCATS).
Most compounds without a hit are left out; they make up all but 7.3% or so of the library.
FLuc counter: qHTS profiling assay for firefly luciferase inhibitor/activator using purifed enzyme and Km concentrations of substrates (counterscreen for miR-21 project); Luciferin 4-monooxygenase (Photinus pyralis), P08659; Potency, µM (titrated, usually from 57.5 µM), actives largely listed as inhibitors; 360,000 compounds, 6.9% hits; purified FLuc, Km substrates, luminescence inhibition; further: nearly all actives have a fitted effect of over 55% in size
Target sequence (P08659 whole entry, looked up): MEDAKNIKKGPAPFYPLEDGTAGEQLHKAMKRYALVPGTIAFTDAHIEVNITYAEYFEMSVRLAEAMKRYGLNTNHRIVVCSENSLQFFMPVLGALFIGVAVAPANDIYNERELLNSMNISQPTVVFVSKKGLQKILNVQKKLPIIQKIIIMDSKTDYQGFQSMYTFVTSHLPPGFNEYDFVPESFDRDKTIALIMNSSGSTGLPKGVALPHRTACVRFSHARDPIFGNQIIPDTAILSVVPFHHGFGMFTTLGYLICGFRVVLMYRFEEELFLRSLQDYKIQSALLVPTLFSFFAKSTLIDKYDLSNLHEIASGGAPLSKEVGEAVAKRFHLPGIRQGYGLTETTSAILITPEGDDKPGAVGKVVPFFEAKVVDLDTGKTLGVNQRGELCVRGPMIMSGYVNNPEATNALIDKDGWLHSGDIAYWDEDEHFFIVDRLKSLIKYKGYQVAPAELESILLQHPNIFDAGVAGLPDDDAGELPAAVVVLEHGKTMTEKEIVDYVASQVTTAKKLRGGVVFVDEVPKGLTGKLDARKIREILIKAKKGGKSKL
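Biochemical qHTS of compounds, final roughly 60 µM downward over six points, against 10 nM purified firefly luciferase using Km concentrations of substrates (10 uM D-luciferin, 10 uM ATP) in Tris acetate pH 7.5 buffer; luminescence output.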
KinaseGlo FLuc: Counterscreen for Luciferase (Kinase-Glo TM) Inhibition; Luciferin 4-monooxygenase (Photuris pensylvanica), Q27757; Kinase-Glo luciferase, ATP luminescence, 8 min; Potency, µM (doses to about 38.3 µM), most hits filed as inhibitors; 200,000 compounds, 0.28% hits; AID 1379, 2008; further: nearly all actives have a fitted effect of over 60% in size
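Substrate mix (final 50 mM imidazole pH 7.2, 50 mM KCl, 7 mM MgCl2, 10 uM ATP, 0.01% Tween 20, 0.05% BSA) plus pin-tool compound, then Kinase-Glo detection mix; 8 min ambient, luminescence read.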
Rab9 promoter act: qHTS Assay for Rab9 Promoter Activators; 320,000 compounds, 2.8% hits; AID 485297, 2010; Potency, µM (titrated, usually from 9.22 µM), usual class: activators; Huh7 Rab9 promoter-luciferase reporter, luminescence, 24 h; further: nearly all actives have a fitted effect of over 60% in size
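Huh7 cells stably carrying Rab9 promoter–luciferase reporter, plated 1500 cells/well, compound added after 2 h and incubated 24 h at 37 °C; luciferase luminescence then read after 10 min with detection reagent.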
SMN2 splice enh: qHTS Assay for Enhancers of SMN2 Splice Variant Expression | HEK293 SMN2-luciferase splicing reporter, luminescence, 30-36 h | Potency, µM (highest dose often 46.1 µM), usual class: activators | 210,000 compounds, 2.8% hits; further: nearly all actives have a fitted effect of over 55% in size
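qHTS luciferase splicing reporter: luminescence rises when SMN2 exon 7 is included in transfected HEK293 cells. Compound exposure lasted 30-36 h at 37C, with 4.5 mM final sodium butyrate as control, followed by a ONE-Glo read.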
NPC1 prom act: qHTS Assay for NPC1 Promoter Activators. Huh7 NPC1 promoter luciferase reporter, 24 h. Potency, µM (top dose mostly 9.22 µM), usual class: activators. 320,000 compounds, 2.4% hits; further: nearly all actives have a fitted effect of over 60% in size
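Compounds in DMSO were transferred onto Huh7 NPC1-luciferase reporter cells pre-incubated 2 h; after 24 h at 37 °C, Amplite reagent was dispensed and luminescence recorded 10 min later.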
Numbers stand for hits; 0 = inactive; ? = inconclusive; - = no result shown; [ ] = another dose, or the depositor's remark. The call rests on the fitted dose curve; in most records, active means well fitted curve in the direction sought with a large enough effect; inconclusive means small, poorly fitted or top-dose-only effect, or another doubt; inactive means no such curve, though single readings can be large; an effect the other way counts as inactive or inconclusive.

SMILES	FLuc counter	KinaseGlo FLuc	Rab9 promoter act	SMN2 splice enh	NPC1 prom act
CC(=O)Nc1ccc(N/C=C/C(=O)c2ccc(Br)cc2)cc1	0	-	?	-	0
O=C(CS(=O)(=O)c1ccccc1)Nc1ccc(S(=O)(=O)Nc2ncccn2)cc1	0	0	0	0	0
CC(=O)c1ccc(NC(=O)c2cccc(N3C(=O)c4ccccc4C3=O)c2)cc1	0	-	0	-	0
CC(=O)c1cccc(NC(=S)NC(=O)Cc2ccccc2)c1	0	0	0	0	0
Nc1ccc(C(=O)OCC(=O)N2CCOCC2)cc1[N+](=O)[O-]	?	0	?	20µM	?
N#Cc1c(C(F)(F)F)cc(-c2cccs2)nc1SCC(=O)Nc1cccc(C(F)(F)F)c1	0	-	-	0	-
Cc1ccc(CN2CCN(CC(C)C)C(CCO)C2)s1 (stereo not given)	17µM	0	?	-	0
Cn1cnc2cc(OC(=O)c3ccccc3)ccc21	19µM	0	0	0	0
O=C(CN1C(=O)CCc2cc(S(=O)(=O)N3CCOCC3)ccc21)NCc1ccccc1	0	-	-	-	-
COc1cc(OC)c2c(c1)OC(c1ccccc1)CC2=O (stereo not given)	-	0	-	-	-
Cc1nc2nc(SCc3ccc(F)cc3Cl)nn2c(C)c1Cc1ccccc1	0	-	-	-	-
COc1cccc(N/N=C/c2cccc(Br)c2O)c1	6.7µM	-	?	-	?
NC(=O)c1ccccc1NC(=O)/C=C/c1ccc(Cl)cc1	1.7µM	0	2.5µM	13µM	1.8µM
O=C(Nc1cccc(/C=C/c2ccccn2)c1)c1cc(Cl)ccn1	19µM	-	2.82µM	-	?
Cc1nn2c(=O)cc(COC(=O)c3ccccc3NC(=O)C3CCCCC3)nc2s1	0	-	-	-	-
CCOC(=O)c1c(-c2cccs2)csc1NC(=O)c1ccncc1	0	0	0	0	0
CCCn1c(C)cc(C(=O)CN2C(=O)c3cccc(N)c3C2=O)c1C	2.7µM	0	3.2µM	?	2.8µM
CC1CCN(S(=O)(=O)c2ccc3c(c2)N(CC(=O)NC(C)c2ccccc2)C(=O)CS3)CC1 (stereo not given)	0	-	-	0	-
Cc1cccn2c(=O)c3cc(C(=O)Nc4ccc(Cl)c(Cl)c4)sc3nc12	0	-	-	0	-
O=C(Cc1ccc(Cl)cc1)c1ccc(O)cc1	15.1µM	-	3.55µM	-	3.55µM
CC(C)(C)CC(=O)Nc1ccc(-c2cn3cccnc3n2)cc1	9.5µM	-	?	-	2.8µM
Cc1cc(C(=O)COc2ccccc2C(N)=O)c(C)n1C1CC1	15µM	0	?	0	0
CCOc1ccc(-c2csc(/C(C#N)=C\c3ccc(O)c([N+](=O)[O-])c3)n2)cc1	4.3µM	0	0	0	0
Cc1cc(C)c(NC(=O)CN2c3ccccc3S(=O)(=O)c3ccccc32)c(C)c1	0	-	-	-	-
O=C1SC(SCc2ccccc2)=N/C1=C\c1ccc(C(=O)O)cc1	24µM	0	0	-	0
SMILES	FLuc counter	KinaseGlo FLuc	Rab9 promoter act	SMN2 splice enh	NPC1 prom act
O=C(Nc1ccc2ccccc2n1)c1ccc(Cl)cc1	2.1µM	-	0.63µM	-	1µM
CCN(CC)CCNC(=O)c1ccc(-c2nc(CN3CCc4ccccc43)c(C)o2)cc1	0	-	-	-	-
Cc1ccc(CNC(=O)CO/N=C/c2ccc(C(C)(C)C)cc2)cc1	?	0	0	0	0
Cc1ccc2nc(-c3ccc4c(c3)OCCO4)cc(C(=O)O)c2c1	2.4µM	0	0	?	0
Cc1cc(N2CCCCC2)nc2ccc(NC(=O)CCC(=O)N3CCN(c4ccccc4)CC3)cc12	9.5µM	-	-	0	-
CCOC(=O)c1c(S(=O)(=O)N2CCCC(C(=O)Nc3ccc(C)cc3C)C2)c(C)n(CC)c1C (stereo not given)	0	-	-	-	-
Clc1ccc(-c2noc3ncnc(NCCCN4CCN(c5ccccc5)CC4)c23)cc1	0	-	-	-	-
COc1cccc2c1cc1c(=O)n(CC(=O)NCc3ccc(N(C)C)cc3)nc(C)n12	0	-	-	0	-
O=C(N/N=C/c1ccc(Cl)cc1)Nc1ccccc1	4.3µM	0	?	?	?
Cc1ccccc1NC(=O)NCCc1ccc(Cl)cc1	0	0	0	0	0
COc1ccc(C(=O)Nc2cc(C(C)=O)c(/C=C/N(C)C)oc2=O)cc1	?	0	0	0	0
O=C(Nc1ccccc1)Nc1ccc2nnsc2c1	7.57µM	-	3.98µM	-	?
N#C/C(=C/c1ccc(N2CCOCC2)o1)c1ccc(Br)cc1	8.5µM	0	?	?	?
CCOc1ccc(C(=O)NCCCCNC(=O)c2ccc(OCC)cc2)cc1	?	-	?	-	3.5µM
CCCCCCSc1nsc(NC(C)=O)n1	?	0	?	0	?
CCC1CCCCN1S(=O)(=O)c1ccc(N2CCCCS2(=O)=O)cc1 (stereo not given)	0	-	-	-	-
COC(=O)CCCC(=O)N1CCCC(CCC(=O)NCc2ccc(F)c(F)c2)C1 (stereo not given)	17µM	0	0	-	0
CCOC(=O)c1cccc(NC(=O)COc2ccc3c(C)cc(=O)oc3c2)c1	0	-	-	0	-
N#C/C(=C\c1cc([N+](=O)[O-])c(N2CCOCC2)cc1N1CCOCC1)c1nc2ccccc2[nH]1	0	0	0	0	0
CCCc1nn(C)c(C(=O)Nc2ccccc2)c1Cl	7.6µM	0	1.1µM	0	3.5µM
O=C(CCl)Nc1cccc(Oc2ccccc2)c1	16.9µM	0	0	0	0
CCOc1ccc(C2CC(=O)Nc3nc(SCc4ccccc4C)[nH]c(=O)c32)cc1OC (stereo not given)	0	-	-	-	-
CCCc1cc(=O)n2[nH]c(-c3cccc(Br)c3)cc2n1	5.4µM	-	?	-	2.8µM
Cc1nc(S/C(=C/c2ccc(-c3ccc(C(=O)O)cc3)o2)C(=O)O)n[nH]1	?	-	0	-	0
Cc1ccc2nc(-c3cccc(NC(=O)c4ccc5c(c4)OCCO5)c3)oc2c1	9.5µM	0	0	0	0
SMILES	FLuc counter	KinaseGlo FLuc	Rab9 promoter act	SMN2 splice enh	NPC1 prom act
Cc1cccc(C(=O)NNC(=O)C23CC4CC(CC(C4)C2)C3)c1O	15µM	-	0	-	0
O=C(/C=C/c1ccccc1Cl)c1ccc[nH]1	7.6µM	0	0	0	0
CCn1cc(C(=O)NCCc2ccc(C)cc2)c(=O)c2cc(S(=O)(=O)N3CCc4ccccc4C3)ccc21	0	-	-	0	-
CCCNC(=O)NNC(=O)c1cc(-c2ccc3c(c2)OCO3)nc2ccccc12	13µM	-	0	-	0
COc1ccccc1Nc1nn2c(=O)c3ccc(C(=O)NCCC4=CCCCC4)cc3nc2s1	0	-	-	-	-
CNC(=O)C1(C)C=CCN1C(=O)c1ccccc1 (stereo not given)	0	0	0	0	0
